Test [1] deals with TTR (gene 7276). The experiment in a line: CCTE_GLTED_hTTR_0.5uM: CCTE's human Transthyretin (hTTR) Inhibition Assay, with 0.5uM TTR, Great Lakes Toxicology and Ecology Division (GLTED) Lab (AID 2284320). The method, boiled down: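 Probe (ANSA) displacement from 0.5 uM human transthyretin was followed by fluorescence (ex 380, em 475) after a 2 h incubation with chemical. Activity was scored as signal loss and fitted positively relative to DMSO.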

Test [2] in a line: Tanguay_ZF_120hpf_MO24: Oregon State University Tanguay Lab 24 Hour Post-fertilization zebrafish Assay for Mortality (AID 2284389). An outline of the steps: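 Embryo death at 24 hpf was recorded as present or absent in Tropical 5D zebrafish, dechorionated at 4 hpf and dosed statically from 6 hpf (28C, 0.64% DMSO); 5 uM trimethyltin chloride served as positive control.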
A short description of test [3]: Tanguay_ZF_120hpf_DP24: Oregon State University Tanguay Lab 24 Hour Post-fertilization zebrafish Assay for Delayed Development (AID 2284390). An outline of the steps:
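Scored at 24 hpf as a binary present/absent call of delayed development by brightfield, with dead embryos not assessed. Embryos (5D wild type, chorion removed with pronase at 4 hpf) dosed statically from 6 hpf at 28 C in 0.64% DMSO.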

Test [4] in a line: Tanguay_ZF_120hpf_CRAN: Oregon State University Tanguay Lab 120 Hour Post-fertilization zebrafish Assay for Craniofacial Malformation (AID 2284397). An outline of the steps:
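Scoring of craniofacial malformation as a binary endpoint was done at 120 hpf by brightfield microscopy and was not done in dead embryos. Exposure was static, starting at 6 hpf, in dechorionated wild-type embryos held singly at 28C with 0.64% DMSO final.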

Test [5] is described as follows: Tanguay_ZF_120hpf_AXIS: Oregon State University Tanguay Lab 120 Hour Post-fertilization zebrafish Assay for Axial Malformation (AID 2284398). The method, boiled down:
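Scoring was binary (present or absent) for body-axis defects, judged by brightfield imaging at 120 hpf in surviving larvae. Exposure was static at 28C from 6 hpf in chorion-free 5D wild-type embryos, with 0.64% DMSO vehicle.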

The nature of test [6]: Tanguay_ZF_120hpf_MORT: Oregon State University Tanguay Lab 120 Hour Post-fertilization zebrafish Assay for Mortality (AID 2284399). An outline of the steps:
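Mortality, recorded present/absent via brightfield imaging at 24 and 120 hpf, in 5D zebrafish embryos exposed statically from 6 hpf after pronase chorion removal. Exposure at 28C, 0.64% DMSO vehicle, DMSO baseline.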

Test [7] is described as follows: Tanguay_ZF_120hpf_TCHR: Oregon State University Tanguay Lab 120 Hour Post-fertilization zebrafish Assay for Touch Responsive (AID 2284403). An outline of the steps: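 Binary touch-response calls are made at 120 hpf in 5D wild-type zebrafish larvae. These larvae were dechorionated with pronase and exposed singly from 6 hpf in sealed, dark plates at 28 °C with 0.64% DMSO final; dead embryos are excluded.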

Test [8] can be described thus: Tanguay_ZF_120hpf_ANY: Oregon State University Tanguay Lab 120 Hour Post-fertilization zebrafish Assay for Any Mortality and Malformation (AID 2284404). The method, boiled down: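 Dechorionated Tropical 5D wild-type embryos, one per well from 6 hpf, static exposure in sealed, dark plates at 28C until 120 hpf, 0.64% DMSO final. Brightfield scoring of mortality and malformations as binary presence/absence, pooling 13 morphology endpoints.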

Test [9] relates to SERPINA7 (gene 6906). The experiment in a line: CCTE_GLTED_hTBG: CCTE's human Thyroxine-binding Globulin (TBG) Inhibition Assay, Great Lakes Toxicology and Ecology Division (GLTED) Lab (AID 2284343; active = hit-call score of the fitted dose curve at least 0.9, where 1 is the maximum;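 also: active chemicals lower fluorescence versus DMSO baseline by displacing probe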). The method, boiled down:
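Steps: combine TBG with chemical; incubate 2 hours so that disruptors release ANSA; record fluorescence (380 ex, 475 em). Loss of signal was fitted against DMSO controls.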

The nature of test [10]: CCTE_Padilla_ZF_Score.Craniofacial: CCTE's 144 Hour Post-fertilization zebrafish Assay Score for Craniofacial Malformation, Padilla Lab (AID 2284405). The method, boiled down: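 Craniofacial defects were scored at 6 dpf by two blinded observers using stereomicroscopy. Exposure of wild-type embryos began at 6–8 hpf in sealed wells of 10% Hanks' solution at 26C, with chemical removed by rinsing at 5 dpf.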

Test [11] is described as follows: CCTE_Padilla_ZF_Score.Edema: CCTE's 144 Hour Post-fertilization zebrafish Assay Score for Edema Malformation, Padilla Lab (AID 2284406). An outline of the steps:
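Edema scored at 6 dpf by two blinded observers under a stereo microscope, in single outbred wild-type larvae exposed from 6-8 hpf in sealed wells (Hanks', 26C, 14:10 h light) and chemical-free after a 5 dpf rinse.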

Test [12] is described as follows: CCTE_Padilla_ZF_Score.Spine: CCTE's 144 Hour Post-fertilization zebrafish Assay Score for Spine Malformation, Padilla Lab (AID 2284407). The method, boiled down:
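Spine malformation scored at 6 dpf by two independent blinded observers under stereomicroscope, after static sealed exposure from 6–8 hpf at 26C in Hanks' solution with rinse on 5 dpf. Positive-direction fit against DMSO control.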

Test [13] can be described thus: CCTE_Mundy_HCI_iCellGluta_NOG_NeuronCount: CCTE's Neurite Outgrowth Assay in iCellGluta cells for Neuron Count, Mundy Lab (AID 2284340; active = hit-call score of the fitted dose curve at least 0.9, where 1 is the maximum;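 also: cells fixed about 48 h after compound addition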). An outline of the steps:
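Neuron count read by automated high-content imaging of Hoechst 33342 and betaIII-tubulin/Alexa Fluor-488 labelling in human iPSC glutamatergic neurons. Activity fitted relative to DMSO.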

Test [14] can be described thus: CCTE_Mundy_HCI_iCellGluta_NOG_NeuriteCount: CCTE's Neurite Outgrowth Assay in iCellGluta cells for Neurite Count, Mundy Lab (AID 2284342; active = hit-call score of the fitted dose curve at least 0.9, where 1 is the maximum;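 also: chemical exposure about 48 hours starting 2 hours after plating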).
The nature of test [15]: Tanguay_ZF_120hpf_EDEM: Oregon State University Tanguay Lab 120 Hour Post-fertilization zebrafish Assay for Edema Malformation (AID 2284400). The method, boiled down:
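Edema recorded as a binary endpoint under brightfield at 120 hpf, excluding embryos that died. Exposure was static, sealed, 28C, from 6 hpf in dechorionated wild-type larvae, final DMSO 0.64%, DMSO as baseline.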

A short description of test [16]: Tanguay_ZF_120hpf_BRN: Oregon State University Tanguay Lab 120 Hour Post-fertilization zebrafish Assay for Brain Region Malformation (AID 2284402). The method, boiled down: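 Binary brightfield scoring of brain malformation at 120 hpf in 5D wild-type larvae, chorion removed with pronase at 4 hpf. Static exposure began at 6 hpf, 28C, sealed plates, DMSO 0.64% (vol/vol) as vehicle baseline.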

The nature of test [17]: CCTE_Deisenroth_5AR_NBTE_acceptor: CCTE's 5alpha-reductase NanoBRET Target Engagement Assay - Autofluorescence Screen, Deisenroth Lab (AID 2284321).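 Also: compound fluorescence in the acceptor channel under 460 nm excitation flags autofluorescence artifacts.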 Conditions: actives raise or lower the signal. An outline of the steps: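 HEK293T cell-based NanoBRET assay read 5 h after dosing; this acceptor channel serves as an autofluorescence artifact screen. Chemicals at nominal 100 uM were scanned in three independent runs (n=3), excitation 460 nm. Fitting was bidirectional versus DMSO baseline.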

In test [18] the test system is SRD5A2 (gene 6716). The test is described as follows: CCTE_Deisenroth_5AR_NBTE_ratio: CCTE's 5alpha-reductase NanoBRET Target Engagement Assay - Ratio, Deisenroth Lab (AID 2284322). To be noted: actives raise or lower the signal. The method, boiled down: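 SRD5A2-NanoLuc HEK293T; cmpd 10 nM-29.9 uM, 3 h preinc + testosterone tracer 2 h; NanoBRET ratio 650/460; bidirectional fit vs DMSO.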

Results filed as inconclusive are left out. Activity calls are given as the source filed them. The calls were made as follows, unless noted: active = hit-call score of the fitted dose curve at least 0.9, where 1 is the maximum; inactive = score below 0.9.

As for `COC(=O)CCC(F)(F)C(F)(F)C(F)(F)C(F)(F)F`, in test [1], the half-maximal activity concentration (AC50) was 53.4 µM (active). In addition, the molecule was classed as inactive in test [2], in [3], in test [4], in test [5], in test [6] and in test [7]. The molecule was classed as inactive in test [8].
For the molecule `FC(F)(F)C(F)(F)C(F)(F)C(F)(F)C(F)(F)CCI`, the AC50 in test [1] is 18.6 µM (active); in test [9], 27 µM (active); in [11], 30.4 µM (active). Moreover, the outcome in [2], in [3], in test [4], in [5], in [6] and in test [7] was inactive. For the same molecule, the molecule was classed as inactive in [8], in test [10] and in test [12].
For `OCC(F)(F)C(F)(F)C(F)(F)C(F)(F)C(F)(F)C(F)F`, the concentration at half-maximal activity (AC50) in test [1] is 33.2 µM (active). Besides, the result in [2], in [3], in test [4], in test [5], in test [6] and in [7] was inactive. The molecule was called inactive in test [8], in test [10], in test [11] and in test [12].
Consider `C=C(C)C(=O)OCC(F)(F)C(F)(F)C(F)(F)F`, for which the result in [13], in test [14], in test [2], in test [3], in test [4] and in test [5] was inactive. Moreover, the call in test [6], in test [15], in test [16], in [7], in [8] and in test [10] was inactive. For the same molecule, the result in test [11] and in test [12] was inactive.
Take `CCN(Cc1cccc(S(=O)(=O)O)c1)c1ccc(C(=C2C=CC(=[N+](CC)Cc3cccc(S(=O)(=O)O)c3)C=C2)c2ccc(O)cc2S(=O)(=O)[O-])cc1`: the AC50 is 1.52 µM (active) in test [17], 1.56 µM (active) in test [18] and 25.4 µM (active) in [9].
Turning to `OCC(F)(F)C(F)(F)C(F)(F)C(F)(F)C(F)(F)C(F)(F)F`, the figures for the AC50 in test [1], in test [8] and in [11] were 36.8 µM (active), 112 µM (active) and 84.7 µM (active), respectively. The molecule was called inactive in [2], in test [3], in test [4], in test [5], in [6] and in [16]. In addition, the molecule was classed as inactive in test [7], in test [10] and in [12].
On to `O=C(O)C(F)(F)C(F)(F)C(F)(F)C(F)(F)C(F)(F)C(F)(F)C(F)(F)C(F)(F)Cl`, for which the concentration at half-maximal activity (AC50) was 0.252 µM (active) in test [1]; 62.6 µM (active) in [9]; 37.2 µM (active) in [4]; 37.2 µM (active) in test [5]; 37.2 µM (active) in test [15]; 37.2 µM (active) in test [7]. Further, the AC50 in test [8] was 39.8 µM (active); in test [10] it was 35.7 µM (active); in test [11], 36.6 µM (active). Further, the call in [13], in test [14], in test [2], in [3], in test [6] and in test [12] was inactive.
For the molecule `O=C(Cl)C(F)(F)C(F)(F)C(F)(F)C(F)(F)C(F)(F)C(F)(F)C(F)(F)C(F)(F)F`, the concentration at half-maximal activity (AC50) was 0.491 µM (active) in test [1], 14.9 µM (active) in [9] and 10 µM (active) in test [11]. Further, the result in test [10] and in [12] was inactive.
In the case of `O=C(CC(=O)C(F)(F)C(F)(F)F)C(F)(F)F`, the AC50 is 3 µM (active) in [1] and 0.0499 µM (active) in test [8]. The molecule was called inactive in [13], in test [14], in test [2], in [3], in test [4] and in [5]. Further, the outcome in [6], in test [7], in test [10], in test [11] and in [12] was inactive.
